RTF Ca sens act: cardiac RTF calcium sensitization; activation, % at 7.2 µM; P19429+P45379; 340,000 tested, 0.24% active; IANBD-labeled TnC RTF fluorescence at EC20 calcium; 0% EC20 calcium, 100% full calcium; AID 493008;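 active means activation above the mean over all tested compounds plus 3 SD, cut at about 30% in these data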;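 further: rise in fluorescence read as greater calcium sensitivity of cardiac thin filaments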
IDE act: boosts human insulin-degrading enzyme activity in HEK cells | FAbeta-B cleavage, fluorescence polarization; 0% vehicle, 100% cell-free pure enzyme wells | AID 493087 | activation, % at 5.96 µM | 340,000 tested, 0.073% active;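 active means activation above the mean of all tested compounds plus 3 SD, set per screening campaign, cut at about 17% in these data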
Target sequence (P14735 whole entry, looked up): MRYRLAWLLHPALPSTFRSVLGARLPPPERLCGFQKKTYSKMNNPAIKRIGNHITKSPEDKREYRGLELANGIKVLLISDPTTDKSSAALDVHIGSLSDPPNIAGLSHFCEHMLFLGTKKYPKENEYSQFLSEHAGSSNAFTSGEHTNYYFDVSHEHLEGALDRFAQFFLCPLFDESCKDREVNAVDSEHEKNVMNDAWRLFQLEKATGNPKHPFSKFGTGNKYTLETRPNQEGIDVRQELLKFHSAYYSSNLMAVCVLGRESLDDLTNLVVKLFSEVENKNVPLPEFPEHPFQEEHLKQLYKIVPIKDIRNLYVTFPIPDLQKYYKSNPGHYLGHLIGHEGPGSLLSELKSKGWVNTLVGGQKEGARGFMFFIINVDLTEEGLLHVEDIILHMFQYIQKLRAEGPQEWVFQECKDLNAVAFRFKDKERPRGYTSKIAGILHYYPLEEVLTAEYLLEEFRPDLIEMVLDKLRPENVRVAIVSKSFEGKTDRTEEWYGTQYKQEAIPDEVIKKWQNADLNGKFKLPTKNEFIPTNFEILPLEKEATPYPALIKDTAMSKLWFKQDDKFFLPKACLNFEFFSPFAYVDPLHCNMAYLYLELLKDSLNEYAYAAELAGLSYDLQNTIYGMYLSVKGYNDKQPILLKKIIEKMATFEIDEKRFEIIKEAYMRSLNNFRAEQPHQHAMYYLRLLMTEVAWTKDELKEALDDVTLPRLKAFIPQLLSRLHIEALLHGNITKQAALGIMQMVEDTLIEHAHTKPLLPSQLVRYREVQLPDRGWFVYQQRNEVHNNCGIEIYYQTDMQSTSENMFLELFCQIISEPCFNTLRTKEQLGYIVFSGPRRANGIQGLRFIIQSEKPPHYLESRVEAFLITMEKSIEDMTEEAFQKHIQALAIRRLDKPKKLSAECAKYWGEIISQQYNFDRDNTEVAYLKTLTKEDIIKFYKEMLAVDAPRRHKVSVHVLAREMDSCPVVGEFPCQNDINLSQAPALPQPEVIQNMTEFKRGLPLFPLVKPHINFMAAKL
IDE cell inh: inhibits human insulin-degrading enzyme in HEK cells; inhibition, % at 5.59 µM; P14735; 320,000 tested, 0.41% active; FAbetaB cleavage, fluorescence polarization;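 active means percent inhibition above the average of all tested compounds plus 3 SD, set per screening campaign, cut at about 16% in these data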;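 further: IDE supplied by intact live HEK cells; FP after avidin binding of uncleaved biotin substrate so inhibition keeps polarization high; 0% = DMSO wells and 100% = 60 µM reference IDE inhibitor Ii1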
RTF Ca sens inh: cardiac RTF calcium desensitization; IANBD-labeled cardiac RTF, Ca2+ fluorescence; P19429+P45379; inhibition, % at 7.15 µM; 340,000 tested, 0.12% active;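 active means inhibition above the mean inhibition of all tested compounds plus 3 SD, cut at about 17% in these data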;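 further: assay run at fixed EC70 calcium of 1.6 mM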
CRFBP-R2 block: blocks CRF-induced signaling of the CRF-BP/CRF-R2 complex; HEK293 CRF-R2/CRF-BP, CRF-induced calcium fluorescence; inhibition, % at 11.8 µM; 350,000 tested, 0.59% active;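 active means inhibition of the ligand-induced calcium signal above about 50% at the single tested concentration, limit read from the data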
CRFR2-BP ag: CRF-BP/CRF-R2 complex agonism; activation, % at 13.2 µM; HEK293 CRF-R2/CRF-BP, calcium dye fluorescence (FLIPR); percent of saturating CRF peptide response; AID 588473; 350,000 tested, 0.46% active;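 active means activation of at least 50%, plus an integration ratio under a set limit after plate pattern correction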;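 further: plate controls were neutral control wells without compound for no effect and CRF at EC100 for full effect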
Numbers without * were called inactive; . = no result shown. A selection: hits, their analogues and other compounds. The true share with any hit is near 1.5%.

SMILES	RTF Ca sens act	IDE act	IDE cell inh	RTF Ca sens inh	CRFBP-R2 block	CRFR2-BP ag
COc1ccc(C(=O)NC(=S)NNC(=O)c2cccc(C)c2)cc1	.	.	-7	.	0	131*
CN(C)/C=N/c1nccc(-c2cccs2)n1	-2	1	2	-2	3	54*
CC1(C)COC(c2ccc3c(c2)OCO3)OC1	-7	2	.	-1	-13	1
CCCCCN(C(=O)CCC(=O)OCC(=O)c1ccc(F)c(F)c1)c1c(N)n(CCCC)c(=O)[nH]c1=O	-20	2	-4	-8	14	-1
COc1cccc2cc(-c3nnc(-c4ccccc4)o3)c(=O)oc12	-1	6	3	-3	90*	-2
CCOC(=O)/C(=N\Nc1ccc(C(C)=O)cc1)c1csc(Nc2ccccc2)n1	131*	0	7	-126	-97	74*
O=C(O)c1ccccc1Nc1cc(Cl)c2nonc2c1[N+](=O)[O-]	5	3	-1	-2	-12	-1
Cc1nc(N2CCN(c3ccc(Cl)cc3)CC2)[nH]c(=O)c1C	2	-6	-3	-5	5	-1
CCOc1ccc2[nH]c3c(N4CCc5ccccc5C4)ncnc3c2c1	.	.	28*	.	-16	-1
CSCCC(NC(=O)COc1ccccc1)C(=O)NCC(C)(C)N1CCOCC1 (stereo unspecified)	.	.	.	.	-8	-1
Cc1ccc(S(=O)(=O)Nc2cccc(C(=O)NCCCn3ccnc3)c2)cc1F	-1	-2	-2	-30	27	1
O=C(Nc1ccc(Nc2ccccc2)cc1)c1ccc(Cl)cc1	-1	-3	7	-3	6	0
Cc1cccc(NC(=O)c2cccc([N+](=O)[O-])c2O)c1C	0	3	.	-5	59*	45
O=C(c1cccc(N2C(=O)C3C4C=CC(C4)C3C2=O)c1)N1CCN(c2ccccc2Cl)CC1 (stereo unspecified)	0	-8	12	4	-6	0
N#Cc1c(Cl)nc2c(c1C#N)CCCC2	5	5	1	-2	107*	-2
N#CC1(C#N)C(c2ccccc2)OC23CCCCC2C1(C#N)C(=N)O3 (stereo unspecified)	30*	3	0	-24	-13	12
COc1ccc(N=Cc2c(OC)ccc3ccccc23)cc1	6	0	-3	-10	-2	-1
C=CCn1c(O)c(N=NC(=O)c2ccc3c(c2)OCO3)c2ccccc21	-5	2	1	6	-8	0
CCN(CC)c1ccc(/C=N/N=C(N)N)c(O)c1	4	18*	-2	-8	-14	2
O=C(O)CCNc1cc(N2CCN(C(=O)c3ccco3)CC2)c2noc3c2c1C(=O)c1ccccc1-3	139*	-1	6	-9	-17	1
COc1ccc(N2C(=O)CSC2c2ccc([N+](=O)[O-])cc2)cc1 (stereo unspecified)	10	1	-4	-5	83*	6
COc1cc(/C=C(\C#N)c2nc3ccccc3s2)cc([N+](=O)[O-])c1O	2	0	.	2	61*	0
COc1ccc(-c2csc3nc[nH]c(=O)c23)cc1OC	4	2	-6	-4	1	0
O=C(N/N=C/c1cc(Br)cc(Br)c1O)c1ccncc1	.	.	7	.	-164	167*
COc1ccc(CCN2CC3=C(C2=O)C(c2ccccc2)NC(=O)N3C)cc1OC (stereo unspecified)	5	0	-1	-3	3	0
SMILES	RTF Ca sens act	IDE act	IDE cell inh	RTF Ca sens inh	CRFBP-R2 block	CRFR2-BP ag
O=C(NCc1cccc(F)c1)C1CCC(=O)N(C2CC2)C1 (stereo unspecified)	-4	3	-5	-1	-3	0
O=C(CCN1CCC(c2cccs2)=N1)c1cccs1	.	.	3	.	-53	69*
CCc1nn2c(=O)cc(COc3ccc(/C=C4\C(=N)N5N=C(CC(C)C)SC5=NC4=O)cc3)nc2s1	.	.	0	.	6	-1
O=C(O)c1ccc(NC(=S)NC(=O)c2ccc(-c3ccccc3)cc2)cc1	17	-45	4	-4	78*	-1
O=C(c1cc2ccccc2oc1=O)N(Cc1ccc2c(c1)OCO2)Cc1ccco1	4	5	-1	-10	8	-1
COc1ccccc1C(=O)Nc1ccc(OCC(=O)N2CCCCC2C)cc1 (stereo unspecified)	2	-10	6	0	3	1
CC(C)CC1=NN2C(=N)/C(=C\c3coc4ccccc4c3=O)C(=O)N=C2S1	230*	-32	.	-257	-287	306*
CCOc1ccccc1NS(=O)(=O)c1c(C)[nH]c(C)c1C(=O)N1CCCCC1	-1	2	-1	-10	-10	0
COc1cccc(CNS(=O)(=O)c2cc3c(cc2Cl)NC(=O)CO3)c1	-1	-3	1	-5	-12	19
CC(Oc1ccc(C(=O)c2ccccc2)cc1)C(=O)Nc1ccc(S(N)(=O)=O)cc1 (stereo unspecified)	-1	0	5	-1	-57	61*
Cc1cc(C)n(-c2ccc(C(=O)OCC(=O)Nc3ccccc3F)cc2)n1	0	1	0	4	-3	1
CSc1nc(-c2ccc(N(C)C)cc2)c(C#N)c(=O)n1C	2	-8	7	-6	-29	62*
O=c1[nH]c2ccc(S(=O)(=O)Nc3ccc(Cl)cc3)cc2[nH]1	0	3	-1	-7	0	-3
O=C(NCCCCCCNC(=O)N1CCCCCC1)N1CCCCCC1	10	-5	-2	-12	76*	-3
CC1CCN(CC(=O)NCc2ccco2)CC1	-3	5	0	-4	18	-3
COc1ccc(C2CC(c3ccccc3)Nc3nc(N)nn32)cc1 (stereo unspecified)	5	-8	-2	-7	-17	-2
CC(Sc1nc2ncc(Cl)cc2[nH]1)C(=O)Nc1ccc(C(N)=O)cc1 (stereo unspecified)	18	2	5	-11	-23	-1
CC(NC(=O)Cc1ccccc1)c1nc2ccccc2[nH]1 (stereo unspecified)	1	-4	9	4	6	0
CCc1ccccc1NC(=S)N(CCc1ccncc1)C(C)C	-1	-1	-1	-21	6	-3
O=C(Cn1c(=O)[nH]c2sc3c(c2c1=O)CCCC3)NCC1CCCO1 (stereo unspecified)	6	4	-3	9	-11	0
Cc1ccc(N=Nc2[nH]c3ccccc3c2O)cc1	36*	-3	15	-47	-2	1
COc1ccc(CN2C(=O)NC(C)(c3ccc(C)cc3)C2=O)cc1F (stereo unspecified)	1	1	4	2	1	-1

Screens as filed in PubChem.
